This is a sample that favours compounds with a hit; in the whole collection about 3.4% have one here.
HTT cytoprotect = protects HTT-Q103 PC12 cells, measured by ATP | Potency, µM (titrated, usually from 56.4 µM), actives largely listed as activators | hit rate 0.14% among 230,000 | PC12 HTT-Q103 induced, cytoprotection, ATP luminescence, 40 h; further: nearly all actives have a fitted effect of over 45% in size
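PC12 cells stably carrying ecdysone-inducible Htt exon 1 (Q103)–GFP were induced with 100 nM tebufenozide (final) alongside library compounds in a dose series. Cytoprotection was scored as retained ATP by ATPlite luminescence.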
PNC assembly inh = inhibitors of perinucleolar compartment assembly; hit rate 3.1% among 140,000; PC3M PTB-GFP, PNC prevalence imaging, 16 h; active compounds read low; activity change (PNC), negative = inhibition, % at 10 µM;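 active means readout at or below -70, meaning at least 70% loss of cells showing the perinucleolar compartment, a nuclear body marking cancer cells; inconclusive means readout between -30 and a set limit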
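Compounds are pinned in duplicate onto adhered PC3M cells stably expressing GFP-tagged PTB and incubated 16 h at 37 C. Cells are then fixed, nuclei stained with Hoechst, and PNC-positive cells counted.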
IMPase inh = cell-permeable inhibitors of inositol monophosphatase (IMPase); 120,000 tested, under 10 active; P97697; CHO-M1 cells, IP1 accumulation, HTRF TR-FRET ratio; inhibition (IP1 accumulation), % at 46.1 µM; active means well fitted curve in the direction sought with a large enough effect in the signal ratio, not every such curve was filed as active; inconclusive means small, poorly fitted or top-dose-only effect, or a change in a side signal; inactive means no such curve, though single readings can be large or run the other way; the % refers to the signal ratio;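 further: cells stimulated with carbachol in lithium chloride buffer; higher means more IMPase inhibition seen as more IP1 and lower FRET ratio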
Target sequence (P97697 whole entry, looked up): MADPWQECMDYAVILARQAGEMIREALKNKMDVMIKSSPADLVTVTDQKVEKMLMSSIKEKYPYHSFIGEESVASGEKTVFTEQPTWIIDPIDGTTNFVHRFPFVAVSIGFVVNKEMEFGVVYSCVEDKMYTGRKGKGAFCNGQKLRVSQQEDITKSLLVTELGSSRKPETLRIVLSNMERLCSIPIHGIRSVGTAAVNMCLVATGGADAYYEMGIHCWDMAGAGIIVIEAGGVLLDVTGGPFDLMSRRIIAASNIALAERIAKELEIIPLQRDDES
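Elevated IP1 in lysates lowers TR-FRET signal (665/620 ratio and 620 channel reported). Cells were CHO-M1, given carbachol (50 uM as added) plus 50mM LiCl, pH 7.4, 30 min, 37C; compounds titrated up to 46 uM; AC50 by Hill equation.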
NPSR antagonist = antagonists of human neuropeptide S receptor cAMP signaling. Q6W5P4. CHO-NPSR cells, cAMP TR-FRET, antagonist mode. Potency, µM (series often up to 38.3 µM), actives largely listed as inhibitors. hit rate 1% among 220,000. AID 1461; further: nearly all actives have a fitted effect of over 50% in size
Target sequence (Q6W5P4 whole entry, looked up): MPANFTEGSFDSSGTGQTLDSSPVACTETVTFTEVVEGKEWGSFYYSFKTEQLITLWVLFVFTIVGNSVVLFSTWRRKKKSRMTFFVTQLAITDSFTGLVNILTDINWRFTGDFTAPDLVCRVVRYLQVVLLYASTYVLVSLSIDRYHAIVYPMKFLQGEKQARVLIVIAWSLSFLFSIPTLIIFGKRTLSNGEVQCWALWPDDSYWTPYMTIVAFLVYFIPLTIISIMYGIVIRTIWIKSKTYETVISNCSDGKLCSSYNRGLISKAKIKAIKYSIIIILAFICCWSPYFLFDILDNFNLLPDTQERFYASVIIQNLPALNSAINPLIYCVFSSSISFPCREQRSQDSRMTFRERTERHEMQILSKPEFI
IMPase Li inh = IMPase inhibition in cells with lithium potentiation; CHO-M1 cells, IP1 TR-FRET (IP-One), carbachol + lithium; Potency, µM (top dose mostly 59.4 µM), most hits filed as inhibitors; hit rate 0.35% among 210,000;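 further: IP1 builds up when IMPase is blocked and the TR-FRET signal falls; nearly all actives have a fitted effect of over 50% in size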
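CHO cells stably expressing M1 receptor (2000/well, cultured 16–30 h) treated 30 min at 37C with compound plus low lithium. Cytosolic IP1 by TR-FRET (665/620 ratio and 620 channel) after 10 min lysis; AC50 by Hill fit.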
HTT aggregate = inhibitors of mutant huntingtin aggregate formation in PC12 cells; PC12 HttQ103-GFP aggregates, Acumen cytometry, 40 h; Potency, µM (top dose mostly 46.1 µM), usual class: inhibitors; hit rate 1.1% among 220,000; further: nearly all actives have a fitted effect of over 60% in size
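PC12 cells with ecdysone-inducible HTT exon1 Q103-GFP, induced by 100 nM tebufenozide, given compounds in a concentration series. GFP aggregates (1–25 um, 6 SD above background) counted in lysates by laser-scanning cytometry, 488 nm excitation.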
Numbers stand for hits; ! = a repeat was not active; [ ] = remark or other dose. Unless noted, the call rests on the fitted dose curve; in most records, active means well fitted curve in the direction sought with a large enough effect; inconclusive means small, poorly fitted or top-dose-only effect, or another doubt; inactive means no such curve, though single readings can be large; an effect the other way counts as inactive or inconclusive.

O=C(NCc1ccccc1)C(c1ccccc1)N(Cc1ccc2c(c1)OCO2)C(=O)Cc1cccs1 (stereo not drawn) was read as HTT cytoprotect inactive[10 µM], PNC assembly inh -108, IMPase inh inactive, NPSR antagonist inactive, IMPase Li inh inactive and HTT aggregate inactive.
`CCSc1nc(O)c(C2OC(=O)c3c2ccc(OC)c3OC)c(=O)n1CC` (stereo not drawn) gave HTT cytoprotect inactive, PNC assembly inh -122, IMPase inh inactive, NPSR antagonist inactive and HTT aggregate inactive.
O=C(CC1CS(=O)(=O)CC1CC(=O)Nc1ccc2c(c1)OCCO2)Nc1ccc2c(c1)OCCO2 (stereo not drawn) was read as HTT cytoprotect inactive[10 µM], NPSR antagonist inactive, IMPase Li inh inactive and HTT aggregate inactive[9.22 µM].
Screening Cc1cc(C(=O)COc2ccccc2Cl)c(C)n1-c1ccc2c(c1)OCO2 returned HTT cytoprotect inactive[0.074 µM], PNC assembly inh -106, NPSR antagonist inactive, IMPase Li inh inactive and HTT aggregate inconclusive.
Screening N#CCc1ccccc1[N+](=O)[O-] returned HTT cytoprotect inactive and IMPase Li inh inactive.
COc1ccc(C(=O)NNC(=O)C(C)NC(=O)c2ccccc2NC(=O)c2ccco2)cc1 (stereo not drawn) was read as HTT cytoprotect inactive[1.9 µM], PNC assembly inh -93, IMPase inh inactive, NPSR antagonist inactive, IMPase Li inh inactive and HTT aggregate inactive.
Screening COc1cc(/C=N/NC(=O)CCN2CCN(c3ccccc3)CC2)cc(OC)c1OC returned PNC assembly inh -86, NPSR antagonist inactive, IMPase Li inh inactive and HTT aggregate inactive.
For Clc1ccc2c(NCc3ccco3)ncnc2c1 the results were HTT cytoprotect inactive, PNC assembly inh inactive, IMPase inh inactive, NPSR antagonist inactive, IMPase Li inh inactive and HTT aggregate 14µM.
For COc1cccc(NC(=S)NCCN2CCOCC2)c1 the results were HTT cytoprotect inactive[0.074 µM], PNC assembly inh -91, NPSR antagonist inactive, IMPase Li inh inactive and HTT aggregate inactive.
For CC(=NCC(=O)O)c1ccccc1 the results were HTT cytoprotect inactive[10 µM] and IMPase Li inh inactive.
For COc1ccccc1C(=O)NCc1ccncc1 the results were HTT cytoprotect inactive[0.074 µM], PNC assembly inh inconclusive, IMPase inh inactive, NPSR antagonist inactive, IMPase Li inh inactive and HTT aggregate inactive.
Screening CCCOc1ccc(N2C(=O)CC(N(O)c3ccccc3)C2=O)cc1 (stereo not drawn) returned HTT cytoprotect inactive, PNC assembly inh -89.0, IMPase inh inactive, NPSR antagonist inactive, IMPase Li inh inactive and HTT aggregate inactive.
CCc1nnc(NC(=O)CSc2nc(-c3ccccc3)nc3ccccc23)s1 was read as HTT cytoprotect inactive[10 µM], PNC assembly inh inactive, NPSR antagonist inactive, IMPase Li inh 10µM and HTT aggregate inactive.
Cc1ccc(C(=O)c2oc3ccccc3c2NC(=O)Cc2ccccc2)cc1 was read as IMPase inh inactive.
O=Cc1ccc(OCC(=O)Nc2ccccc2C(F)(F)F)cc1 was read as HTT cytoprotect inactive[10 µM], NPSR antagonist inactive, IMPase Li inh inactive and HTT aggregate inactive.
Screening CCCCC(=O)Nc1cc2nn(-c3ccc(OC)cc3)nc2cc1C returned HTT cytoprotect inactive, PNC assembly inh inactive, IMPase inh inactive, NPSR antagonist inactive, IMPase Li inh inconclusive and HTT aggregate inactive.
`CC1(O)C(=O)C=C2C=C3CCCN3C=C2C1=O` (stereo not drawn) gave HTT cytoprotect inactive[10 µM].
Screening O=C(Nc1nc(-c2ccccn2)cs1)c1ncc(Cl)c(Cl)c1Cl returned HTT cytoprotect inactive, PNC assembly inh inactive, IMPase inh inactive, NPSR antagonist inactive, IMPase Li inh inactive and HTT aggregate inconclusive.
For NCCC[C@@H](CC(=O)N[C@@H]1CCNC[C@H]1C(=O)N[C@H](CC(=O)N[C@@H](CCC(=O)O)CC(=O)O)Cc1c[nH]c2ccccc12)NC(=O)C[C@H](CO)NC(=O)[C@@H]1CNCC[C@H]1N the results were HTT cytoprotect inconclusive and IMPase Li inh inactive.
For O=C(c1cnn2c1NC(c1ccco1)CC2C(F)(F)F)N1CCN(c2cccc(Cl)c2)CC1 (stereo not drawn) the results were HTT cytoprotect inactive[0.074 µM], PNC assembly inh inactive, IMPase inh inactive, NPSR antagonist inactive, IMPase Li inh inactive and HTT aggregate 22µM.
CCOC(=O)c1c(C)[nH]c(C(=O)COC(=O)CSC)c1C was read as HTT cytoprotect inactive[10 µM], PNC assembly inh -85, IMPase inh inactive, NPSR antagonist inactive, IMPase Li inh inactive and HTT aggregate inactive.
Cc1[nH]c(=O)[nH]c(=O)c1S(=O)(=O)N(C)Cc1ccccc1 was read as HTT cytoprotect inactive, PNC assembly inh -106, IMPase inh inactive, NPSR antagonist inactive, IMPase Li inh inactive and HTT aggregate inactive.
`Cc1cc(NC(=O)C(C)(C)C)no1` gave HTT cytoprotect inactive[10 µM], PNC assembly inh -83.8, IMPase inh inactive, NPSR antagonist inactive, IMPase Li inh inactive and HTT aggregate inactive.
CCn1c2c(c3cc(OCC(C)C)ccc31)CCCC2=O was read as HTT cytoprotect inactive[10 µM], PNC assembly inh inactive, IMPase inh inactive[0.369 µM], NPSR antagonist inactive, IMPase Li inh inactive and HTT aggregate inactive.
`O=C(N/N=C/c1ccc(F)cc1)c1sccc1OCc1ccc(F)cc1` gave HTT cytoprotect inactive, PNC assembly inh inactive, IMPase inh inactive, NPSR antagonist inactive, IMPase Li inh inactive and HTT aggregate inconclusive.
For O=c1cc(COc2ccc(Cl)c(Cl)c2)nc2sccn12 the results were HTT cytoprotect inactive[10 µM], NPSR antagonist inactive and HTT aggregate inactive[9.22 µM].
For CCn1c(SCC(=O)OC)nnc1-c1ccccc1 the results were NPSR antagonist inactive and IMPase Li inh inactive.
For CNc1cc([N+](=O)[O-])ccc1N/C=C/C(=O)c1ccc2c(c1)OCO2 the results were PNC assembly inh -118.2, NPSR antagonist inactive, IMPase Li inh inactive and HTT aggregate inactive.
Screening CCc1ccc(C2=NN(c3ccc(S(N)(=O)=O)cc3)C(c3ccc(F)cc3)C2)cc1 (stereo not drawn) returned HTT cytoprotect inactive[10 µM], PNC assembly inh inactive, IMPase inh inconclusive, NPSR antagonist 10µM, IMPase Li inh inactive and HTT aggregate inconclusive.
Cc1cc(NC(=O)COC(=O)c2ccccc2[N+](=O)[O-])no1 was read as HTT cytoprotect inactive[10 µM], NPSR antagonist inactive, IMPase Li inh inactive and HTT aggregate inactive.
COc1cc(C2c3c(n[nH]c3C)C(=O)N2c2ccc(Br)cc2)ccc1O (stereo not drawn) was read as HTT cytoprotect inactive[0.074 µM], PNC assembly inh inactive, IMPase inh inactive, NPSR antagonist inactive, IMPase Li inh inactive and HTT aggregate inconclusive.
Cc1ccc(N=Cc2cc3c(cc2O)OC(N)=C(C#N)C3c2ccccc2)cc1 (stereo not drawn) was read as HTT cytoprotect inactive[1.9 µM], PNC assembly inh inconclusive, IMPase inh inactive, NPSR antagonist inconclusive, IMPase Li inh inactive and HTT aggregate 10µM.
For COCC(C)n1c(SCC(=O)N2CCc3ccccc3C2)nc2ccccc2c1=O (stereo not drawn) the results were HTT cytoprotect inactive[10 µM], PNC assembly inh -121, NPSR antagonist inactive, IMPase Li inh inactive and HTT aggregate inconclusive.
